Assay outcomes (PubChem)
In the library only some 8% were active in any assay of this set; here they are far more common.
SARS PLpro yeast – blocks SARS-CoV papain-like protease in a yeast assay | S. cerevisiae expressing SARS-CoV PLpro, growth rescue | Potency, µM (doses to about 32.9 µM), for the others: at the highest dose activity, positive = growth rescue, most hits filed as activators | 330,000 compounds, 0.19% hits; calls by dose curve; also: potency is read from the fitted curve at half-maximal effect; 0% is about no effect; nearly all actives have a fitted effect of over 55% in size
Marburg entry inh – blocks Marburg virus binding to or entry into cells; Marburg virus pseudotyped entry inhibition, cell reporter; 300,000 compounds, 1.8% hits; Potency, µM (titrated, usually from 37.8 µM), for inactives: top-dose activity change, negative = inhibition, usual class: inhibitors; calls by dose curve; tested in HEK293 cells; also: potency is read from the fitted curve at half-maximal effect; % is scaled to controls: 0 for no effect and ±100 for the full control effect
HCMV antiviral – inhibitors of human cytomegalovirus; HFF cells, HCMV-luciferase reporter, 72 h; hits give low values; 410,000 compounds, 4.5% hits; activity change, negative = inhibition, % at 57.5 µM; in the data active = activity change below about -60%; inconclusive = no clear call, values can overlap the other calls; inactive = above about -39%; also: % is scaled to controls: 0 for no effect and ±100 for the full control effect
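Inhibition of viral replication was scored as loss of reporter luminescence in HFFs infected with HCMV-luciferase (MOI 1 PFU/cell) for 72 h; compounds tested at 2 doses, normalized to buffer and Salinomycin controls.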
LASV entry inh – Lassa virus entry inhibition; Lassa virus pseudotype entry inhibition, cell reporter; Potency, µM (top dose mostly 37.9 µM), inactives show at the highest dose activity change, negative = inhibition, hits mostly inhibitors; 300,000 compounds, 1.2% hits; calls by dose curve; tested in HEK293 cells; also: potency is read from the fitted curve at half-maximal effect; % is scaled to controls: 0 for no effect and ±100 for the full control effect; nearly all actives have a fitted effect of over 50% in size
HCV inhibitor – blocks hepatitis C virus; Huh7.5.1 HCVcc-Cre infection, luciferase reporter, 44 h; 340,000 compounds, 3.4% hits; Potency, µM (doses to about 41.8 µM), without a hit: at the highest dose activity change, negative = inhibition, actives largely listed as inhibitors; active = well fitted inhibition curve with a large enough effect; inconclusive = small, poorly fitted or top-dose-only effect, or another doubt; inactive = no such curve, though single readings can be large or run the other way; also: potency is read from the fitted curve at half-maximal effect; % is scaled to controls: 0 for no effect and ±100 for the full control effect
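A cell-based infection assay in which seeded cells (1,000 per well) receive test compound after 4 h, are inoculated with HCVcc-Cre at approximately 0.5 moi, and are incubated 44 h before luminescence detection.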
FMDV inh – antivirals against foot and mouth disease virus; FMDV antiviral cell-based qHTS; Potency, µM (titrated, usually from 57.9 µM), without a hit: at the top dose activity change, negative = inhibition, most hits filed as inhibitors; 410,000 compounds, 1.2% hits; AID 1159524; calls by dose curve; tested in HEK293T cells; also: read-out not given here; potency is read from the fitted curve at half-maximal effect; % is scaled to controls: 0 for no effect and ±100 for the full control effect; nearly all actives have a fitted effect of over 45% in size
* = called active by the depositor; ? = inconclusive; . = no result shown; + = active, no number; ! = not active in a repeat; [ ] = another dose, or the depositor's remark.

SMILES	SARS PLpro yeast	Marburg entry inh	HCMV antiviral	LASV entry inh	HCV inhibitor	FMDV inh
COc1ccc(-n2c(CNC(=O)c3cccc4ccccc34)nnc2SC)cc1	.	.	.	.	.	5.1%
Cc1nn2c(NCc3ccccn3)cc(C(C)C)nc2c1-c1ccccc1	0.7%	.	-97.7*	.	3.98µM*	-26.7%
CCN1CCN(C(=O)c2cnn(-c3ncc4c(n3)-c3ccccc3CCC4)c2COC)CC1	.	.	.	.	.	8.5%
CCc1cc(C(=O)OC)c(NC(=O)CN2CCN(C(=O)c3ccco3)CC2)s1	1.1%	-18.1%	19.9	?	.	?
Cc1cccc(S(=O)(=O)c2c(N)n(/N=C/c3ccccc3)c3nc4ccccc4nc23)c1	13.4%	?	-30.2	-12.7%	2.1%	24.1%
CC(C)[C@@]1(NC(=O)[C@@H]2C[C@@H]3c4cccc5[nH]cc(c45)C[C@H]3N(C)C2)O[C@@]2(O)[C@@H]3CCCN3C(=O)[C@H](Cc3ccccc3)N2C1=O	-3.8%	5.62µM*!	39.5	?	4.3%[8.37 µM]	0.0%
COc1cc(C2C(C#N)=C(N)OC3=C2C(=O)CC(C)(C)C3)cc([N+](=O)[O-])c1O (centres undefined)	0.7%	.	-31.8	.	11.3%	-12.7%
COc1ccc(CNCc2c(C(=O)O)n(Cc3ccc(F)cc3)c3cc(C)ccc23)cc1OC	.	.	-67.6*	?	.	-1.2%
CCS(=O)(=O)N1CCCc2cc(C(=O)Nc3cc([N+](=O)[O-])ccc3C)ccc21	.	-8.9%[46.1 µM]	-39.0	-9.6%[46.1 µM]	.	28.2µM*
COc1cccc(C(C(=O)NC(C)(C)C)N(Cc2ccco2)C(=O)CCC(=O)Nc2cc(C)on2)c1OC (centres undefined)	-0.1%	?	-36.5	-0.6%[46.1 µM]	-15.8%	61.6%
COc1cccc(CNc2ncnc3cc(Cl)ccc23)c1	-2.1%	?	?	5.9%	11.2µM*	?
O=C(c1ccco1)N1CCN(c2nc3c(F)cc(F)cc3s2)CC1	.	.	17.0	?	.	-4.5%
C=CCNC(=O)c1c(Br)cnn1-c1ccc(C)cc1	-0.4%	?	43.8	-2.1%[46.1 µM]	-12.2%	29.7%
CCc1nc2c(OCCC3CCCCC3)cccn2c1N(C)C(=O)c1cccs1	.	.	-16.0	.	.	28.2µM*
CCOC(=O)c1c(C)[nH]c(C(=O)N2CCc3cc(OC)c(OC)cc3C2)c1C	2.4%	-19.8%	3.2	?	11.2µM*	?
COc1ccc(Br)cc1CN(C)CC(=O)NCCc1ccccc1	-12.4%	-25.3%[46.1 µM]	-36.8	3.3%	?	-19.5%
Cc1cc(C)cc(NC(=O)c2sc3nc[nH]c(=O)c3c2C)c1	.	.	14.1	18.2%[46.1 µM]	.	-19.0%
O=C(NC1CCCC1)C(c1ccc(F)cc1)N(Cc1ccccc1Cl)C(=O)CCl (centres undefined)	-8.2%	?	-21.1	-15.1%	?	28.2µM*
Cc1ccc(CNC(=O)C(=O)Nc2nccs2)cc1	-0.1%	.	78.7	.	3.7%	30.5%
CCC1=C(CC2NCCc3ccccc32)CC2c3cc(OC)c(OC)cc3CCN2C1 (centres undefined)	.	?	-99.8*	?	?	?
COCc1nc2ccccc2n1CCOc1cccc(C)c1	.	1.2%[46.1 µM]	-0.5	14.9%[46.1 µM]	.	-11.5%
Cc1cccc(NC(=S)N(CCCN2CCCC2)Cc2cccn2Cc2ccc(Cl)cc2)c1	0.3%	7.08µM*	-60.2*	?	?	-19.2%
COC(=O)c1cccc(-c2cc(Cl)c3c(c2)CC(CNC(=O)c2cccnc2)O3)c1 (centres undefined)	.	.	.	.	.	-16.3%
CCCCCNC(=O)c1cc(S(=O)(=O)N2CCCCC2)ccc1F	1.8%	5.3%	-104.7*	1.7%	-0.7%	1.1%
COc1ccc2c(CNCc3ccco3)c(C(=O)O)n(Cc3ccc(F)cc3Cl)c2c1	.	.	-3.8	1.3%[46.1 µM]	.	-16.7%
SMILES	SARS PLpro yeast	Marburg entry inh	HCMV antiviral	LASV entry inh	HCV inhibitor	FMDV inh
CCCNC(=O)C1(C)CCCN(C(=O)COCc2ccccc2)C1 (centres undefined)	.	.	14.2	.	.	-10.9%
CC1(C)CC(NC(=O)c2ccccc2C(=O)NC2CC(C)(C)NC(C)(C)C2)CC(C)(C)N1	3.8%	-17.0%	50.3	-5.4%	5.9%	-6.4%
O=C(Nc1ccccc1)N1CCc2scc[n+]2-c2ccccc21	-6.4%	4.4%	-66.6*	0.5%	?	-7.6%
Cc1[nH]c2ccccc2c1C=NNC(=O)c1cc(-c2cccnc2)nc2ccccc12	0.5%	.	8.6	.	?	-28.6%
COc1ccc(C2Nc3ccccc3C(=O)N2Cc2ccco2)cc1COc1ccc(NC(C)=O)cc1 (centres undefined)	8.5%	?	-61.9*	?	?	-18.6%
NC(=O)C1CCN(C(=O)c2ccccc2NC(=O)c2nsc3ccccc23)CC1	.	.	0.0	-1.0%[46.1 µM]	.	0.0%
CS(=O)(=O)c1cc([N+](=O)[O-])c(Sc2nc3ccccc3[nH]2)c([N+](=O)[O-])c1	-7.4%	13µM*	23.0	19.6%	?	?
CC1CC(C)CN(C(=O)c2cccc(S(=O)(=O)N(C)c3ccccc3)c2)C1 (centres undefined)	3.3%	?	?	?	31.6µM*	0.0%
O=C(NCc1ccco1)C(=O)NN=Cc1ccccc1O	.	.	-24.9	.	.	.
C#CCN1C(=O)[C@@H](C)[C@@](C#N)(C(=O)OC)[C@H]1c1ccc(OC)cc1	.	.	1.3	.	.	.
O=C(Nc1ccc(Cl)cc1)Nc1nc(-c2sccc2Br)cs1	4.7%	?	?	?	18.4%	1.0%
O=c1oc2ccc(Br)cc2cc1S(=O)(=O)c1ccc(F)cc1	-13.2%	-5.9%	.	-19.5%	?	28.2µM*
CCc1nc(N=C(N)N)nc2ccccc12	3.3%	.	-82.0*	.	.	.
COc1ccc(S(=O)(=O)N2CCCCCC2)cc1N(C)S(=O)(=O)c1ccc(C)cc1	-17.8%	?	-77.2*	?	?	-2.0%
N#C/C(=C\c1ccccc1[N+](=O)[O-])C(=O)NCc1ccccc1	-2.7%	5.6%[46.1 µM]	5.9	-0.7%[46.1 µM]	5.2%	-29.7%
Cc1cc(NC(=O)c2cccc(S(=O)(=O)N3CCCC3)c2)no1	-0.8%	-1.5%	3.8	-11.3%[14.3 µM]	11.5%	12.4%
Cc1ccc(-n2c(SCC(=O)Nc3cccc(S(=O)(=O)NC4=NCCCCC4)c3)nc3ccccc3c2=O)cc1	-12.0%	-14.6%	-66.3*	-18.1%	?	7.1%
COCCn1c(C)cc(C(=O)CSc2nc3ccccc3c(=O)n2Cc2ccco2)c1C	13.6%	?	-69.5*	?	?	-11.0%
COc1ccc(-c2oc3ccc(N4CCOCC4)cc3c2C#CC2(O)CCCCC2)cc1	.	.	4.8	.	10µM*	15.2%
Cc1noc(C)c1C(=O)N1CCC2(CCCN(C(=O)Nc3cccc(C#N)c3)C2)CC1	.	.	.	.	.	-7.6%
CCS(=O)(=O)N1CCc2cc(C(=O)Nc3cc([N+](=O)[O-])ccc3C)ccc21	.	6.5%[46.1 µM]	-9.1	-0.4%[46.1 µM]	.	?
O=C(CCc1nc2sc3c(c2c(=O)[nH]1)CCCC3)NCCOc1ccccc1	0.4%	19.7%	-5.4	?	?	1.5%
Nc1ccc(Oc2ccc([N+](=O)[O-])cc2[N+](=O)[O-])cc1	-2.6%	-23.5%	?	-10.3%	-19.3%	-20.5%
Cc1cc(C)cc(N2C(=O)CS(=O)(=O)C23C(=O)N(Cc2ccccc2)c2ccccc23)c1 (centres undefined)	.	.	-15.7	3.0%[46.1 µM]	.	-13.4%
Cc1cccc(C2CC3(CC(C)(C)NC(=S)N3)Oc3cc(O)ccc32)c1 (centres undefined)	0.6%	?	13.6	?	10µM*	-11.8%
